# This is a sample that favours compounds with a hit; in the whole collection about 2.4% have one here.
# POLI inh: qHTS for Inhibitors of Polymerase Iota | Pol iota fluorescent replication assay, 10 min | Potency, µM (titrated, usually from 115 µM), usual class: inhibitors | actives 1% (n = 390,000)
#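 Pol iota at 10 nM preincubated 15 min with compounds at room temperature; reaction started with fluorescent substrate, 50 nM final. Fluorescence read kinetically at 0 and 10 min; buffer-only wells as negative control.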
# FEN1 inhibitor: qHTS Assay for the Inhibitors of Human Flap endonuclease 1 (FEN1) | Recombinant FEN1 flap cleavage, fluorescence, 15 min | Potency, µM (titrated, usually from 114 µM), actives largely listed as inhibitors | actives 0.35% (n = 390,000); further: nearly all actives have a fitted effect of over 65% in size
# Target sequence (P39748 whole entry, looked up): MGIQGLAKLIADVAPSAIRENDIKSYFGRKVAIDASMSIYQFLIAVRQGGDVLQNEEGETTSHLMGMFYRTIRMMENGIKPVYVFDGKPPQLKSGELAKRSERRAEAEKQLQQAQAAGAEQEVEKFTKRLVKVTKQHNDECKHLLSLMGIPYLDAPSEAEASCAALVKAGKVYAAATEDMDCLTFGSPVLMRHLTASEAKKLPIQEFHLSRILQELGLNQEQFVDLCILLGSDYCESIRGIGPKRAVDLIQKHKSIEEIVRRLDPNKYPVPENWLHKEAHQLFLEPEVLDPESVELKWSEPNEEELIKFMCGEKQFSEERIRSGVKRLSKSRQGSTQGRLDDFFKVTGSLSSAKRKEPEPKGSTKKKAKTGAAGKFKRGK
#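 Reaction started by adding substrate (50 nM final) to 10 nM enzyme after 15 min room-temperature compound preincubation. Reads at 0 and 15 min, with data normalized and fitted to a four-parameter Hill equation.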
# POLH inh: qHTS for Inhibitors of Polymerase Eta; recombinant Pol eta, fluorescent DNA replication assay; DNA polymerase eta (Homo sapiens), Q9Y253; actives 1.2% (n = 390,000); Potency, µM (series often up to 114 µM), hits mostly inhibitors
#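 Fluorescent replication assay: 50 nM final substrate added after a 15 min room-temperature compound preincubation with 10 nM enzyme. Signal taken at 0 min and again at 10 min.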
# Pol kappa inh: qHTS for Inhibitors of Polymerase Kappa | DNA polymerase kappa (Homo sapiens), Q9UBT6 | AID 588579, 2011 | Potency, µM (titrated, usually from 107 µM), usual class: inhibitors | purified Pol kappa, fluorescent DNA synthesis assay, 10 min | actives 0.53% (n = 400,000)
#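 First, compounds were pin-transferred onto 10 nM Pol kappa. After 15 min at room temperature, substrate was added to 50 nM final. Fluorescence was then measured kinetically at 0 and 10 min.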
# Pol beta inh: qHTS Assay for Inhibitors of DNA Polymerase Beta; P06746; Pol beta primer extension/strand displacement, fluorescence kinetic; Potency, µM (top dose mostly 114 µM), hits mostly inhibitors; actives 1.3% (n = 340,000); AID 485314, 2010
#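 10 nM enzyme + cpd, 15 min RT; start with substrate 50 nM final; read 0 min and after 10 min RT. Corrected, normalized data; 4-parameter Hill curve fit.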
# WRN helicase inh: qHTS for Inhibitors of WRN Helicase; Bifunctional 3'-5' exonuclease/ATP-dependent helicase WRN (Homo sapiens), Q14191; WRN helicase unwinding, fluorescent forked duplex, kinetic; Potency, µM (series often up to 114 µM), actives largely listed as inhibitors; actives 0.46% (n = 360,000); AID 651768, 2012; further: nearly all actives have a fitted effect of over 55% in size
#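 Enzyme (20 nM final) and test compound sit together 15 min at room temperature before substrate addition. Substrate is a single-forked duplex oligonucleotide (100 nM) labelled with fluorophore and quencher, with 2 mM ATP; helicase unwinding raises red fluorescence, read kinetically.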
# A number is an active result; 0 = inactive; ? = inconclusive; - = no result given; ! = repeats disagree; [ ] = dose if it differs, or a comment. The call rests on the fitted dose curve; in most records, active means well fitted curve in the direction sought with a large enough effect; inconclusive means small, poorly fitted or top-dose-only effect, or another doubt; inactive means no such curve, though single readings can be large; an effect the other way counts as inactive or inconclusive.
SMILES,POLI inh,FEN1 inhibitor,POLH inh,Pol kappa inh,Pol beta inh,WRN helicase inh
CCN(CC)C(=O)CSc1nc2ccccc2c(=O)n1-c1cccc(OC)c1,0,0,0,0,0,0
CCc1ccc(NC(=O)CCNS(=O)(=O)c2ccc3c(c2)oc(=O)n3C)cc1,0,0,0,0,0,-
Cc1cc(C)c([N+](=O)[O-])cc1-c1ccc(/C=N/c2c(-c3ccco3)nc3ccccn23)o1,?,?,0,?,50µM,?
COc1ccc(CCNc2ncnc3nc[nH]c23)cc1,0,0,-,0,-,-
CCN(c1ccc(C)cc1C)S(=O)(=O)c1nnc(NC(=O)c2ccc(F)cc2)s1,?,0,0,0,18µM,-
CCCCNc1ccc(/C=C2\C=Cc3ccccc32)cc1,0,0,-,0,-,-
O=C(O)c1ccc(N/N=C/c2cc3cc4c(cc3nc2Cl)OCCO4)cc1,?,?,44.7µM,0,0,0
CCCN1CNc2c(c(=O)[nH]c(=S)n2CCc2cc(OC)cc(OC)c2)C1,0,0,-,0,-,-
Cc1ccc(C)n1-c1ccc(-c2ccn[nH]2)cc1,0,0,0,0,22µM,0
CC(/C=N/NC(=O)CSc1nc2ccccc2n1C)=C\c1ccco1,56.2µM,0,14.1µM,?,?,0
CCOC(=O)c1sc(N2C(=O)C(O)=C(C(=O)c3ccco3)C2c2ccco2)nc1C (configuration not stated),56µM,0,?,?,?,0[11.6 µM]
Cc1ccccc1NS(=O)(=O)c1ccc(C(=O)N(C)CC(=O)Nc2ccccc2Br)cc1,0,0,0,0,-,0
CC(C)(C)CC(C)(C)c1cc(Cc2cc(C(C)(C)CC(C)(C)C)cc(-n3nc4ccccc4n3)c2O)c(O)c(-n2nc3ccccc3n2)c1,-,-,-,0[19.4 µM],-,-
CN(C)c1ccc(C=c2c3cc([N+](=O)[O-])ccc3n3c2cc(-c2ccccc2)[n+]3C)cc1,?,56µM,0,0,-,35µM
COc1ccccc1OC(=O)CCN1c2ccccc2Sc2ccccc21,0,0,0,0,0,0
COc1ccc(N2C(=O)C(CC(N)=O)N(NC(=O)CCc3ccccc3)C2=O)cc1 (configuration not stated),0,0,0,0,22.4µM,0
Oc1ccc(Nc2nc3ccccc3nc2Nc2ccc(O)cc2)cc1,?,?,?,0,39.8µM,0
CC(=O)NCCCc1ccc(C(=O)COC(=O)CNC(=O)c2ccc3ccccc3c2)cc1,0,0,-,0,-,-
NC1=NC(=O)C(=Cc2ccccc2)S1,0,0,0,0,-,0
CN=c1scc(C)n1/N=C/c1ccc(O)cc1,0,0,0,0,0,0
CCCCCC(=O)/C=C/C=C\C/C=C\C/C=C\CCCC(=O)O,-,-,-,0[19.4 µM],-,-
Cc1cc(NS(=O)(=O)c2ccc(Nc3nc(-c4sc(N)nc4C)cs3)cc2)no1,3.2µM,56µM,10µM,25µM,0,25µM
O=C(CSc1nnc(NC(=O)c2ccccc2Cl)s1)Nc1ccc2c(c1)oc1ccccc12,-,-,-,-,32µM,-
O=C(Nc1ccc(Br)cn1)c1cnn2c1NC(=C1CC1)C=C2C(F)F,0,0,-,0,-,-
COc1ccc(OC)c2sc(N(Cc3cccnc3)C(=O)c3ccc(C(C)=O)cc3)nc12,?,0,0,0,0,-
CC(=O)NC[C@@H]1CN(c2ccc(N3CCOCC3)c(F)c2)C(=O)O1,-,-,-,0,-,-

# Compound activity from PubChem.
